PubChem BioAssay AID652105 (National Center for Advancing Translational Sciences (NCATS), 2013)
Hit rate of the full screen: of about 330,000 compounds, about 4,100 (1.2%) were called active. Not shown: some 2% with an inconclusive outcome. How the source made its calls: active means max response of -50% or lower; inconclusive means between -30% and -50%; inactive means -30% or higher. This excerpt belongs to a sample that is enriched for actives.

What follows are molecules tested against Phosphatidylinositol 5-phosphate 4-kinase type-2 alpha (Homo sapiens) (UniProt P48426) (assay: qHTS for Inhibitors of phosphatidylinositol 5-phosphate 4-kinase (PI5P4K)). Settings: PI5P4Kalpha enzyme, ADP-Glo luminescence, 60 min; active compounds read low.
Phosphatidylinositol 5-phosphate 4-kinase type-2 alpha (Homo sapiens), sequence (P48426 whole entry, looked up): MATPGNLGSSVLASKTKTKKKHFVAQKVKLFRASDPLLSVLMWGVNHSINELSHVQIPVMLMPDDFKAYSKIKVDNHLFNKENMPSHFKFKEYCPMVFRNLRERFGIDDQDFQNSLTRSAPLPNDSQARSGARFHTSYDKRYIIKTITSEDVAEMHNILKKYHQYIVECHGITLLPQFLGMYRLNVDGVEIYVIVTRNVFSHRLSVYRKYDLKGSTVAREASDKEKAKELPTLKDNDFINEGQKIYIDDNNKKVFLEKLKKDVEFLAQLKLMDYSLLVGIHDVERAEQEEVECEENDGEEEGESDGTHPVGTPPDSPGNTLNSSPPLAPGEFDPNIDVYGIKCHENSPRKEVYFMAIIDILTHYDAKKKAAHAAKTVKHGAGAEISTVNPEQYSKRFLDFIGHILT
In short: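 qHTS, 1536-well: enzyme/substrate mix, compound by pin tool, 5 microM ATP final; RT 60 min; ADP-Glo reagents 1 (45 min) then 2 (30 min); luminescence.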
Further: value at the top dose of about 77 µM.
On the % scale 0 is the no-effect control and ±100 the full control effect.

| SMILES | max response |
| --- | --- |
| CC(=O)Nc1cc(-c2ccc(N3CCN(C)CC3)cc2)cn2c(-c3cccc(C(=O)N(C)C)c3)cnc12 | 4.25% (inactive) |
| FC(F)(F)c1cccc(-c2nc3ccccc3n2C(c2ccccc2)c2nc3ccccc3[nH]2)c1 (stereo not drawn) | -4.13% (inactive) |
| COc1ccc(C(=O)N2CCC(C(=O)Nc3ccc(C)cc3)CC2)cc1 | -67.6% (active) |
| CC1(Oc2ccccc2-c2ccno2)CCN(Cc2ccc(-c3ccccc3)o2)C1 (stereo not drawn) | -1.74% (inactive) |
| CCc1nc2c(OCc3ccc(C(F)(F)F)cc3)cccn2c1N(C)C(=O)CC(C)C | 9.67% (inactive) |
| CCc1c(N=O)c(-c2ccccc2)n(O)[n+]1[O-] | -5.54% (inactive) |
| C#CCOc1ccc(/C=C2/C(=O)NN(c3ccccc3)C2=O)cc1OC | -22.1% (inactive) |
| CC(C)c1ccc(CC(=O)N2CCC2(C)C(=O)NS(=O)(=O)c2ccc(C(C)(C)C)cc2)cc1 (stereo not drawn) | 3.85% (inactive) |
| C=CC(=O)Nc1ccc(Nc2ccnc(Nc3ccc(N4CCN(C)CC4)cc3)n2)cc1 | -68.9% (active) |
| COc1ccc(OC)c(C(O)c2ncc(-c3cccc(C(F)(F)F)c3)[nH]2)c1 (stereo not drawn) | -2.56% (inactive) |
| N=c1c2c3c(sc2ncn1N)CCCC3 | -4.92% (inactive) |
| O=C(CSc1nc2c(cnn2-c2ccc(F)cc2)c(=O)[nH]1)N1CCCCCC1 | -3.16% (inactive) |
| CCCCC(=O)N(C)c1c(CC)nc2c(OCc3ccc(S(C)(=O)=O)cc3)cccn12 | -1.42% (inactive) |
| CCn1cc(/C=C2/SC(=S)NC2=O)c(C)n1 | -66.5% (active) |
| COc1ccc(C(=O)N2CCCCC2c2cc(C(=O)Nc3ccc(F)c(Cl)c3)no2)cc1 (stereo not drawn) | -6.25% (inactive) |
| CC(=O)Nc1ccc(S(=O)(=O)Oc2ccc(/C=N/N=C3/NC(=O)C(CC(=O)O)S3)cc2)cc1 (stereo not drawn) | -65% (active) |
| CCCCCCCCN1C(=O)[C@H](CC(=O)NCC23CC4CC(CC(C4)C2)C3)C[C@@]2(C(=O)OC)CCCCC=C12 | 8.08% (inactive) |
| CCC(c1nc2ccccc2[nH]1)n1c(=O)c(-c2cccs2)nc2ccccc21 (stereo not drawn) | 1.88% (inactive) |
| CCOC(=O)c1sc(=S)n2c1[nH]c(=O)c1ccc(C(=O)OC)cc12 | -52.6% (active) |
| CC(=O)N1c2ccc(S(=O)(=O)NCCC(=O)N(C)C3CCCCC3)cc2CC1C (stereo not drawn) | -54.5% (active) |
| CC(=O)OCC(C)n1c(=O)c2ccccc2n1C(C)=O (stereo not drawn) | -0.324% (inactive) |

| SMILES | max response |
| --- | --- |
| Cc1ccc(/C=N/NC(=S)Nc2cccc(S(=O)(=O)N(C)C)c2)o1 | -3.83% (inactive) |
| NNc1cccc(C=Cc2ccccc2)cc1=O | -74.4% (active) |
| CCCNC(=O)C1(C)CCN1C(=O)Cc1ccc(-c2ccccc2)cc1 (stereo not drawn) | -2.28% (inactive) |
| C[C@@H]1CN([C@H](C)CO)S(=O)(=O)c2ccc(C#C[C@@H](C)O)cc2O[C@@H]1CN(C)Cc1ccc(-c2ccccc2)cc1 | 2.03% (inactive) |
| Cc1ccc(C(=O)N2CCCc3ccccc32)c(Cl)c1 | 0.412% (inactive) |
| Cc1nn(CC(=O)Nc2ccc3c(c2)OCO3)c(C)c1[N+](=O)[O-] | 1.6% (inactive) |
| CCOC(=O)[C@]12CCCC=C1N(CCC1=CCCCC1)C(=O)[C@H](CC(=O)N1CCN(C(=O)c3ccco3)CC1)C2 | -6.59% (inactive) |
| Cc1[nH]c2ccccc2c1C(=O)c1cc([C@H](NC(=O)OC(C)(C)C)C(C)C)sc1N | 2.87% (inactive) |
| CCCCNC(=O)CN1C(=O)NC(Cc2ccccc2)(Cc2ccccc2)C1=O | 0.277% (inactive) |
| CC(Sc1nnnn1C1CCCCC1)C(=O)O (stereo not drawn) | -91% (active) |
| COCCN1C(=O)N[C@@H](c2ccccc2)C(C(=O)OC)=C1C | 3.31% (inactive) |
| CCOC(=O)N1C(=O)C[C@](Sc2ccc(C)cc2)(C(=O)OC)[C@H]1c1ccccc1 | 5.07% (inactive) |
| Cc1ccccc1-c1csc(C(O)c2cccc(Cl)c2)n1 (stereo not drawn) | 23.5% (inactive) |
| CCOc1ccc(NC(=O)c2ccc(NC(=O)COC(=O)c3ccc(NC(=O)CC#N)cc3)cc2)cc1 | -67.8% (active) |
| CN(C)/N=C/c1cc(Cl)cc([N+](=O)[O-])c1O | -13.3% (inactive) |
| O=C(O)c1ccc2c(=O)n3c(nc2c1)/C(=C/c1ccc(OC(F)F)cc1OC(F)F)CC3 | -50.1% (active) |
| Cc1ccc(C(NC(=O)C2CCN(CCOc3ccc(Cl)cc3Cl)CC2)c2ccccn2)cc1 (stereo not drawn) | 5.45% (inactive) |
| O=C(N/N=C/c1ccc([N+](=O)[O-])cc1)c1c[nH]c2ccccc12 | 1.35% (inactive) |
| CCC(CC)C(C(=O)NC1CCCC1)N1CCN(c2cc(C)nc3ccccc23)CC1 (stereo not drawn) | -1.13% (inactive) |
| O=C(C[C@H]1C[C@@H]2c3cc(NC(=O)C4CCC4)ccc3O[C@@H]2[C@H](CO)O1)NC1CCCCC1 | -3.63% (inactive) |
| COc1ccc(Br)c(Cn2c(C)c(C(=O)NCc3cccs3)sc2=O)c1 | 0.248% (inactive) |

| SMILES | max response |
| --- | --- |
| O=C(COC(=O)c1cccs1)NCc1cccs1 | -2.68% (inactive) |
| CC1=C(C(=O)N(C(C)C)C(C)C)CC(CC(=O)NCCCCc2ccccc2)C(=O)N1CCC1=CCCCC1 (stereo not drawn) | -0.015% (inactive) |
| CC1(C)Cc2c(C#N)c(SCc3nc4ccccc4[nH]3)nc(N3CCOCC3)c2CO1 | 2.17% (inactive) |
| Nc1c(N(Cc2ccco2)C(=O)c2cccc(F)c2)c(=O)[nH]c(=O)n1Cc1ccccc1 | -14.9% (inactive) |
| COc1ccc(C(C(=O)NCc2ccccc2)n2c(=O)c(-c3ccccc3)nc3ccccc32)cc1 (stereo not drawn) | 7.1% (inactive) |
| O=C(CSc1nnc(SCc2ccc(Cl)cc2)s1)N/N=C/c1ccccc1Cl | -9.79% (inactive) |
| CCCCCn1nnnc1-c1nc2cc3ccccc3cc2[nH]c1=O | -6.84% (inactive) |
| COc1ccc(CCCNC(=O)C2Cc3c(-c4cccc(C(N)=O)c4)ccnc3O2)cc1 (stereo not drawn) | -10.3% (inactive) |
| CCCCCCN1CCN(C2CN(Cc3cn(CCCCCC)nn3)S(=O)(=O)C2)CC1 (stereo not drawn) | -1.03% (inactive) |
| O=C(CCc1ccc(O)cc1)NN=Cc1cc(Br)ccc1O | -16.2% (inactive) |
| COC(=O)[C@]12CCCCC=C1N(Cc1ccco1)C(=O)[C@H](CC(=O)NCCCCc1ccccc1)C2 | 0.498% (inactive) |
| COCCNC(=O)C1CCCN(Cc2ccccc2Cl)CC1 (stereo not drawn) | 0.686% (inactive) |
| O=S1(=O)CC(N2CCN(Cc3ccccc3F)CC2)CN1Cc1cn(Cc2cccc(C(F)(F)F)c2)nn1 (stereo not drawn) | 4.9% (inactive) |
| CC1(C(=O)Nc2cccc3c2CCCC3)CCN1C(=O)C1(c2ccccc2)CC1 (stereo not drawn) | 20.1% (inactive) |
| O=[N+]([O-])c1cccc(/C([O-])=C(/C(=S)Nc2ccccc2F)[n+]2ccccc2)c1 | -1.12% (inactive) |
| CCCNC(=O)c1cc2c(c(-c3cccc(-c4ccc(C#N)cc4)c3)n1)[C@@H](CCO)N(C(=O)CC)C2 | -0.337% (inactive) |
| O=C(CCCN1C(=O)/C(=C/c2ccccc2)SC1=S)Nc1ccc(O)cc1 | 0.839% (inactive) |
| Cc1cc(O)c(C(=O)/C=C/c2c(F)c(F)c(F)c(F)c2F)c(=O)o1 | -77.8% (active) |
| COc1ccc(CCCc2nnc(SCc3nc4ccccc4c(=O)[nH]3)n2C)cc1 | -92.1% (active) |
| O=C(NC(=S)Nc1ccc(S(=O)(=O)N2CCOCC2)cc1)c1ccccc1[N+](=O)[O-] | -13.4% (inactive) |
| Cc1cc2nc(-c3ccco3)c(Cc3cccc(F)c3)n2c(C)c1Br | -66.2% (active) |

| SMILES | max response |
| --- | --- |
| S=c1[nH]nc(-c2cc(-c3ccsc3)n[nH]2)n1-c1ccccc1 | -10.2% (inactive) |
| CCc1nc2ccc(C(=O)Nc3cc(-c4ccccc4)ccc3OC)cn2c1N(CC)CC(=O)N(C)C | 1.18% (inactive) |
| O=C1c2ccccc2C(c2nc3ccccc3[nH]2)N1c1ccccc1 (stereo not drawn) | -0.58% (inactive) |
| CC1(C(=O)NS(=O)(=O)Cc2cccc(Cl)c2)CCN1C(=O)Cc1ccccc1 (stereo not drawn) | 1.29% (inactive) |
| COC(=O)C1=C(C)N(C)C(=O)NC1c1ccc([N+](=O)[O-])o1 (stereo not drawn) | -6.27% (inactive) |
| O=C(NNC(=O)c1cc2c(s1)CCCC2)c1ccccc1 | 0.43% (inactive) |
| C=CS(=O)c1sc(Cl)c(N2CCOCC2)c1[N+](=O)[O-] (stereo not drawn) | -71.5% (active) |
| Cc1ccc2c(CN3CCN(S(=O)(=O)c4ccccc4C(F)(F)F)CC3)cc(=O)oc2c1 | -4.51% (inactive) |
| COc1cccc(-c2cc3nc(NCc4ccccc4OC)n(C)c(=O)c3s2)c1 | 21.3% (inactive) |
| COc1ccc(NC(=O)CCC(=O)Nc2nnc(C3CCCCC3)s2)cc1 | 0.477% (inactive) |
| C[C@H]1CN([C@@H](C)CO)C(=O)CCCn2nncc2CO[C@@H]1CN(C)S(=O)(=O)c1cccc(C#N)c1 | 8.11% (inactive) |
| CCN(CCN(C)C)C(=O)c1ccc2nc(C)c(N(C)C(=O)CCc3ccccc3)n2c1 | 10.1% (inactive) |
| O=C(N/N=C/c1ccco1)c1csc2c1CCCC2 | -21.6% (inactive) |
| CN1C2CCC1CC(NC(=O)c1ccc([N+](=O)[O-])cc1)C2 (stereo not drawn) | 0.848% (inactive) |
| COc1ccc(-n2nnnc2-c2nc3ccccc3s2)cc1 | 11.9% (inactive) |
| CCOc1cccc(/C=N/N2C(=O)CSC2=S)c1O | -51.6% (active) |
| CS(=O)(=O)c1ccc2c(c1)SC1=NC(=O)/C(=C/c3ccco3)C(=N)N12 | -79.5% (active) |
| CCOC(=O)C1C(C)C(C(C)(C)C)N(S(=O)(=O)c2ccc(C)cc2)C1c1ccccc1 (stereo not drawn) | 6.25% (inactive) |
| COc1ccccc1Cc1c(-c2ccc(Cl)cc2)nc2ccc(Cl)cn12 | -3.05% (inactive) |
| COc1ccc(Br)cc1/C=N/NC(=O)c1cccc(S(=O)(=O)N2CCOCC2)c1 | -4.11% (inactive) |
